# Laboratory results from PubChem BioAssay (EPA / NIEHS).
# Values joined by “and” are separate entries in the source; they are usually repeats but may differ in a detail not shown here. Equal values may be shown once. Some compounds were tested as several samples or in several runs, with calls that do not always agree. Active and inactive are the calls of the source. The calls were made as follows: active = hit-call score of the fitted dose curve at least 0.9, where 1 is the maximum; inactive = score below 0.9.
# Biological target: Bile acid receptor (Homo sapiens) (UniProt Q96RI1)
# Test: ATG_IR1_CIS: Attagene CIS-FACTORIAL HepG2 Assay for human Nuclear Receptor Subfamily 1 Group H Member 4 (NR1H4), IR1 submotif (AID 2282946)
# Details: IR1 reporter transcription, actives raise or lower the signal
# Procedure: ATG_CIS is a cell-based, multiplexed-readout assay that uses HepG2, a human liver cell line, with measurements taken at 24 hours after chemical dosing in a 24-well plate.ATG_IR1_CIS is one of 52 assay component(s) measured or calculated from the ATG_CIS assay. It is designed to make measurements of mRNA induction, a form of inducible reporter, as detected with fluorescence intensity signals by Reverse transcription polymerase chain reaction (RT-PCR) and Capillary electrophoresis technology.Data from the assay component ATG_IR1_CIS was analyzed into 1 assay endpoint. This assay endpoint, ATG_IR1_CIS, was analyzed with bidirectional fitting relative to DMSO as the negative control and baseline of activity. Using a type of inducible reporter, measures of mRNA for gain or loss-of-signal activity can be used to understand the reporter gene at the transcription factor-level as they relate to the gene NR1H4. Furthermore, this assay endpoint can be referred to as a primary readout, because this assay has produced multiple assay endpoints where this one serves a reporter gene function. To generalize the intended target to other relatable targets, this assay endpoint is annotated to the nuclear receptor intended target family, where the subfamily is non-steroidal.
# Human liver HepG2 cells are transiently transfected with multiple reporter transcription units (MRTUs) in 6-well plates using FuGene 6 reagent (Roche; 3 ml FuGene/1 mg DNA). The MRTU constructs are regulated by a cis-regulating element (promoter). […] A major difference between the CIS and TRANS system is that in CIS activities of endogenous TFs are measured, whereas the TRANS assay evaluates changes in activities of exogenous, chimeric NR-Gal4 proteins. […] At the end of 24 hour incubation, total RNA was isolated using TriZol reagent (Invitrogen). The isolated RNA is then reverse-transcribed using oligo(dT) primer and Mo-MLV reverse transcriptase (Invitrogen) with DNAse I (Ambion) treatment for 30 min. The one-tenth of the produced cDNA was amplified by PCR using Taq DNA polymerase (Invitrogen) and two reporter sequence-specific primers. The PCR products were fluorescently labeled by primer extension with 6-arboxyfluorescein (6-FAM) 5'-labeled reporter sequence-specific primer (2 min at 95 C, 20 s at 68 C and 10 min at 72 C) and these products were digested with 5U of HpaI (New England Biolabs) for 2h at 37 C. The fragments were purified using Qiaquick PCR columns (Qiagen), analyzed on an ABI 3130xL genetic analyzer (Applied Biosystems) with peak positions identified by using a set of X-rhodamine (ROX)-labeled MapMarker1000 molecular weight standards (BioVentures). The raw capillary electrophoresis data was processed using Attagraph software (Attagene).
# Chain of Bile acid receptor (Homo sapiens) (Q96RI1 whole entry, looked up): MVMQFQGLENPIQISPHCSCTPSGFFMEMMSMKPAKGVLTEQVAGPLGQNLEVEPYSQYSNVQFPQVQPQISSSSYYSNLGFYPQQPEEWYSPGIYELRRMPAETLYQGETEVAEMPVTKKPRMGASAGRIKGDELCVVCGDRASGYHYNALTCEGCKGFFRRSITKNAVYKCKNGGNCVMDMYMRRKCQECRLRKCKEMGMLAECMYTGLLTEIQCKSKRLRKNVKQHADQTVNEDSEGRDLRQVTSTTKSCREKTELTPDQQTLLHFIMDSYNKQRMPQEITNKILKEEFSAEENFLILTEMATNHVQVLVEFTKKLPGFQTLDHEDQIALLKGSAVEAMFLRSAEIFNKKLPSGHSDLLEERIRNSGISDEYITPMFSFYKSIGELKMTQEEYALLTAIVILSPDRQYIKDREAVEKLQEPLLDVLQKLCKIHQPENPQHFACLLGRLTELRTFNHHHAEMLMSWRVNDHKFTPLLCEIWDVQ
SMILES,outcome,AC50
c1ccc(-c2ccccc2)cc1,inactive,–
C1CC2OC2CC1C1CO1 (centres undefined),inactive,–
CCC(C)(c1ccc(O)cc1)c1ccc(O)cc1,inactive,43 µM (active) and 33.4 µM (active) and 54.5 µM (active)
C[C@]12CCC(=O)C=C1CC[C@@H]1[C@@H]2CC[C@@]2(C)[C@H]1CC[C@]2(C)O,inactive,–
CCC(C)c1cc([N+](=O)[O-])cc([N+](=O)[O-])c1O (centres undefined),inactive,–
N#Cc1ccc(N(CC(N)=O)CC(F)(F)F)cc1C(F)(F)F,inactive,–
CC1=C2C[C@H]3[C@@H](CC=C4C[C@@H](O)CC[C@@]43C)[C@@H]2CC[C@]12O[C@@H]1C[C@H](C)CN[C@H]1[C@H]2C,–,8.12 µM (active)
CC(c1ccc(O)cc1)(c1ccc(O)cc1)c1ccc(O)cc1,–,11.1 µM (active)
CCCCCCCCOC(=O)c1ccccc1C(=O)OCCCCCCCC,inactive,–
C[C@]12CCC(=O)C=C1CC[C@@H]1[C@@H]2CC[C@]2(C)C(=O)CC[C@@H]12,inactive,–
O=C(O)C(F)(F)C(F)(F)C(F)(F)C(F)(F)C(F)(F)C(F)(F)C(F)(F)C(F)(F)F,inactive,–
Clc1ccc(C(Cl)(Cl)Cl)cc1,inactive,–
c1cc2ccc3cccc4ccc(c1)c2c34,inactive,–
ClC(Cl)=C(c1ccc(Cl)cc1)c1ccc(Cl)cc1,inactive,21.5 µM (active) and 27.7 µM (active) and 184 µM (active)
Cc1cccc(C)c1N,inactive,–
Oc1c(Cl)c(Cl)c(Cl)c(Cl)c1Cl,inactive,–
Cc1cc(O)ccc1Cl,inactive,–
O=S(=O)(O)C(F)(F)C(F)(F)C(F)(F)C(F)(F)C(F)(F)C(F)(F)F,inactive,–
CC(C)(c1ccccc1)c1ccc(O)cc1,inactive,33.4 µM (active)
CN(C)c1nc(=O)n(C2CCCCC2)c(=O)n1C,inactive,–
OCC(O)CO,inactive,–
Oc1ccc(Cl)cc1Cl,inactive,–
CCSC(=O)N(CC)C1CCCCC1,inactive,–
O=NN(c1ccccc1)c1ccccc1,inactive,–
COc1ccc(O)c(C(C)(C)C)c1,inactive,–
CCCCCCCCCC[N+](C)(C)CCCCCCCCCC,–,5.11 µM (active)
CO/C=C(/C(=O)OC)c1ccccc1COc1cccc(C(F)(F)F)n1,–,26.4 µM (active)
NS(=O)(=O)C(F)(F)C(F)(F)C(F)(F)C(F)(F)C(F)(F)C(F)(F)C(F)(F)C(F)(F)F,inactive,9.66 µM (active)
Cc1cc2c3c(c1)C(c1ccccc1)=N[C@@H](NC(=O)c1ccncc1)C(=O)N3CC2,inactive,–
Cc1cccc([N+](=O)[O-])c1,inactive,–
